What was measured:
Test in all cases: log2 ratio of Biotin-Ahx-Ub-VS probe labelling (fragment/DMSO); higher = less target engagement (more negative = stronger competition), active = hit call of the paper (q ≤ 0.05, log2 ratio ≤ -1)
Conditions in all cases: compound concentration: 200 uM; treatment time: 3 h
[1] = target: USP9X (UniProt Q93008)
In short: (§1)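 Labelled DUBs from HEK293T lysate were NeutrAvidin-enriched, digested with LysC and trypsin, and run by diaPASEF LC-MS/MS. Before that, each 495 µg sample in Tris/CHAPS/IGEPAL buffer with protease inhibitors was treated in triplicate with fragment at 200 µM or vehicle for 3 h, then with Biotin-Ahx-Ub-VS at 0.5 µM final for 1 h. Values are average log2 ratios of fragment over vehicle by unpaired t-test, based on global-median-normalised Spectronaut label-free quantities from proteins with ≥2 unique peptides.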

[2] = target: UniProt O00487
In short: as §1

[3] = target: UniProt O00507
In short: as §1

[4] = target: UniProt P51784
In short: as §1

[5] = target: T1, UniProt Q5T2D3
T1 sequence (whole entry): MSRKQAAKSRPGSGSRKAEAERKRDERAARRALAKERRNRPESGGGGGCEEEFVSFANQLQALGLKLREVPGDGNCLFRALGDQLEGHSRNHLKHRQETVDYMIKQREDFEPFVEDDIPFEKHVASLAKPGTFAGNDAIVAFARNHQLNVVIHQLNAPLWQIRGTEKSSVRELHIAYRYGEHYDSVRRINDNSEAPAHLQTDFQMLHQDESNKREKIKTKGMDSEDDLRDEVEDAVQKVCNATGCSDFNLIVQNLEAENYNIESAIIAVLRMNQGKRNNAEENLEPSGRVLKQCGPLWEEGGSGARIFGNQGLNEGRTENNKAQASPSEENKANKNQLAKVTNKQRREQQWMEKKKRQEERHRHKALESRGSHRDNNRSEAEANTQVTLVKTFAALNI
In short: as §1

[6] = target: T2, UniProt Q8TE49
T2 sequence (whole entry): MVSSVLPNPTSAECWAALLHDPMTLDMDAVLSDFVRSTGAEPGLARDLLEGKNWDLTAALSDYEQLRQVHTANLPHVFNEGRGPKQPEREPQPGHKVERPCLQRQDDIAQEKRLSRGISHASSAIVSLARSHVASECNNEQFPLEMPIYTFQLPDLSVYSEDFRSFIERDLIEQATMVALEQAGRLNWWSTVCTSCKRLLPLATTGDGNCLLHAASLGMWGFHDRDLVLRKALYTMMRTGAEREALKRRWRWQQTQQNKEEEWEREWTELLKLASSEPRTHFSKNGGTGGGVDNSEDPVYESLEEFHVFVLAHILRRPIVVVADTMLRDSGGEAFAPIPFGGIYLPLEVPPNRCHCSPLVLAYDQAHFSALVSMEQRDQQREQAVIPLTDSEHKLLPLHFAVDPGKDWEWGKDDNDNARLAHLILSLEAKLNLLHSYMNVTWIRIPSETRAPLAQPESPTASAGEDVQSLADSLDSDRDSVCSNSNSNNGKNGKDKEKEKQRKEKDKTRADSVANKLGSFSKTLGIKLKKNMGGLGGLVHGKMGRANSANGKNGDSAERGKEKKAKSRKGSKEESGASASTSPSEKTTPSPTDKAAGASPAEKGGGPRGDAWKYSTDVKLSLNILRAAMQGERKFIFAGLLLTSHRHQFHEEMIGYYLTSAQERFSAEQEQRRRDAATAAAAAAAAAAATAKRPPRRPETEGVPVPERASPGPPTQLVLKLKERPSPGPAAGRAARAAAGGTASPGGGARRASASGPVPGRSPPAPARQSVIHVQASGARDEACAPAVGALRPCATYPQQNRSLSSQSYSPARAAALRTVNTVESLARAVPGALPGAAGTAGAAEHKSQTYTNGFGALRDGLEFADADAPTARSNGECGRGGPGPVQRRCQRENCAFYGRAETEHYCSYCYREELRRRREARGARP
In short: as §1

[7] = target: T3, UniProt Q9P2H5
T3 sequence (whole entry): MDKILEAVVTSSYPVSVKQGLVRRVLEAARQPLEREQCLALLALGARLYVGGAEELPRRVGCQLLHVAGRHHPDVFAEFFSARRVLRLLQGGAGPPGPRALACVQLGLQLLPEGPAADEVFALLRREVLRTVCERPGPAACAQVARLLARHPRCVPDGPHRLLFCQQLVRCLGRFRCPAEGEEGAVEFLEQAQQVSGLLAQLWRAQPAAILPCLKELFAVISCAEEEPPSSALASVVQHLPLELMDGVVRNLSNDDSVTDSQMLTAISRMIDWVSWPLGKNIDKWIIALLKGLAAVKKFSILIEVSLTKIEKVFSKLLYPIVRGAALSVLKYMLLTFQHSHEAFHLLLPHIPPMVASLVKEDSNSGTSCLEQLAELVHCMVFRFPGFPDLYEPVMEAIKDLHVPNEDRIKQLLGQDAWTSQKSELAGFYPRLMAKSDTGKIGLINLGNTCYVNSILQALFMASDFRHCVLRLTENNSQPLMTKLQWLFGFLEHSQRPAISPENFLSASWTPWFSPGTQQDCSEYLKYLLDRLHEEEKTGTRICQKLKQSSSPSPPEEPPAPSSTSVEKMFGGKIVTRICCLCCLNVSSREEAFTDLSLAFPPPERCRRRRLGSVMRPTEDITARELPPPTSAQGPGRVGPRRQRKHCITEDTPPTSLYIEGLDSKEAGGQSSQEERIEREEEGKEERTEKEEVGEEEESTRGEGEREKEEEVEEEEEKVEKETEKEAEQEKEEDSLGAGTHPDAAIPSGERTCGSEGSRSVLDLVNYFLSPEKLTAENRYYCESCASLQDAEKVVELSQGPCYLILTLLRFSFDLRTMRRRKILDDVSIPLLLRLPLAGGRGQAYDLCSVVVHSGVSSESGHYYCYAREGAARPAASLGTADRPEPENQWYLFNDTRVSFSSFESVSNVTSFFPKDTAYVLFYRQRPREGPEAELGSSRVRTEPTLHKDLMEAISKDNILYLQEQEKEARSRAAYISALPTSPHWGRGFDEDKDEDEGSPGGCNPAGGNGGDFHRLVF
In short: as §1

[8] = target: T4, UniProt Q9UGI0
T4 sequence (whole entry): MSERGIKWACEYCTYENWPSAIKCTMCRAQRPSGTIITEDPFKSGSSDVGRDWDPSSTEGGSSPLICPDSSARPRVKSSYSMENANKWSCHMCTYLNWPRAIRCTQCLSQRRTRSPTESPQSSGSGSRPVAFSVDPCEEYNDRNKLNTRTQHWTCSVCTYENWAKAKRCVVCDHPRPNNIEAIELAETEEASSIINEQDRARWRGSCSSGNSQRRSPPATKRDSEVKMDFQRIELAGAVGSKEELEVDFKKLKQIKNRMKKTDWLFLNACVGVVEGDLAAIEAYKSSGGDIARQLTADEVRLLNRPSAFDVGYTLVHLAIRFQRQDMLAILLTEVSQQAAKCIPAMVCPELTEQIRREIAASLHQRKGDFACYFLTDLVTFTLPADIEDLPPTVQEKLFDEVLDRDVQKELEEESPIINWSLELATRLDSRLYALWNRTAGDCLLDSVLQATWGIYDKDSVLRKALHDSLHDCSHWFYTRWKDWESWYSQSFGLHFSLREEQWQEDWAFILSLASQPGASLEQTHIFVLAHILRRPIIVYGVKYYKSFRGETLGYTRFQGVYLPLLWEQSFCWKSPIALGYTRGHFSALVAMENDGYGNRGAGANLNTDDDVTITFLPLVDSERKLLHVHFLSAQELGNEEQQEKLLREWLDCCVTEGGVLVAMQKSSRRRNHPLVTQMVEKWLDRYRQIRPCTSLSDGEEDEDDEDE
In short: as §1

[9] = target: T5, YOD1 (UniProt Q5VVQ6)
T5 sequence (whole entry): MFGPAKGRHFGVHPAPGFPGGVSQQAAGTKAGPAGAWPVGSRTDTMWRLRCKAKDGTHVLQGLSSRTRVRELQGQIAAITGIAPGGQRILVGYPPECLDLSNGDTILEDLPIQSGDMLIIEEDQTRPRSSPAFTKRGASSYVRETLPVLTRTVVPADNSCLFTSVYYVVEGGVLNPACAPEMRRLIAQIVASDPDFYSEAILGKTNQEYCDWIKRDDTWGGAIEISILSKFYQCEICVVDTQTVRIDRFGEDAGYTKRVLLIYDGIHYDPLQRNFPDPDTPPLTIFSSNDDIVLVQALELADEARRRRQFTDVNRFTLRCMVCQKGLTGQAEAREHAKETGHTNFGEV
In short: as §1

Measured: log2 ratio of Biotin-Ahx-Ub-VS probe labelling

Chain of UniProt O00487 (O00487 whole entry): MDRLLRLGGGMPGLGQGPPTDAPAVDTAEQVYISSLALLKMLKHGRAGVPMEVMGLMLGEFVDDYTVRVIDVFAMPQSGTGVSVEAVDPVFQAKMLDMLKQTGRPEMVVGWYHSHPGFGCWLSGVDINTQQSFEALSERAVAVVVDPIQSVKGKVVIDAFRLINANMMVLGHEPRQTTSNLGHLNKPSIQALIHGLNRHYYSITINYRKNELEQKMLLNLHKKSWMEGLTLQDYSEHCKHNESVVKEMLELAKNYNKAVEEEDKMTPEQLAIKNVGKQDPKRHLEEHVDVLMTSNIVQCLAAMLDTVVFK
Chain of UniProt O00507 (O00507 whole entry): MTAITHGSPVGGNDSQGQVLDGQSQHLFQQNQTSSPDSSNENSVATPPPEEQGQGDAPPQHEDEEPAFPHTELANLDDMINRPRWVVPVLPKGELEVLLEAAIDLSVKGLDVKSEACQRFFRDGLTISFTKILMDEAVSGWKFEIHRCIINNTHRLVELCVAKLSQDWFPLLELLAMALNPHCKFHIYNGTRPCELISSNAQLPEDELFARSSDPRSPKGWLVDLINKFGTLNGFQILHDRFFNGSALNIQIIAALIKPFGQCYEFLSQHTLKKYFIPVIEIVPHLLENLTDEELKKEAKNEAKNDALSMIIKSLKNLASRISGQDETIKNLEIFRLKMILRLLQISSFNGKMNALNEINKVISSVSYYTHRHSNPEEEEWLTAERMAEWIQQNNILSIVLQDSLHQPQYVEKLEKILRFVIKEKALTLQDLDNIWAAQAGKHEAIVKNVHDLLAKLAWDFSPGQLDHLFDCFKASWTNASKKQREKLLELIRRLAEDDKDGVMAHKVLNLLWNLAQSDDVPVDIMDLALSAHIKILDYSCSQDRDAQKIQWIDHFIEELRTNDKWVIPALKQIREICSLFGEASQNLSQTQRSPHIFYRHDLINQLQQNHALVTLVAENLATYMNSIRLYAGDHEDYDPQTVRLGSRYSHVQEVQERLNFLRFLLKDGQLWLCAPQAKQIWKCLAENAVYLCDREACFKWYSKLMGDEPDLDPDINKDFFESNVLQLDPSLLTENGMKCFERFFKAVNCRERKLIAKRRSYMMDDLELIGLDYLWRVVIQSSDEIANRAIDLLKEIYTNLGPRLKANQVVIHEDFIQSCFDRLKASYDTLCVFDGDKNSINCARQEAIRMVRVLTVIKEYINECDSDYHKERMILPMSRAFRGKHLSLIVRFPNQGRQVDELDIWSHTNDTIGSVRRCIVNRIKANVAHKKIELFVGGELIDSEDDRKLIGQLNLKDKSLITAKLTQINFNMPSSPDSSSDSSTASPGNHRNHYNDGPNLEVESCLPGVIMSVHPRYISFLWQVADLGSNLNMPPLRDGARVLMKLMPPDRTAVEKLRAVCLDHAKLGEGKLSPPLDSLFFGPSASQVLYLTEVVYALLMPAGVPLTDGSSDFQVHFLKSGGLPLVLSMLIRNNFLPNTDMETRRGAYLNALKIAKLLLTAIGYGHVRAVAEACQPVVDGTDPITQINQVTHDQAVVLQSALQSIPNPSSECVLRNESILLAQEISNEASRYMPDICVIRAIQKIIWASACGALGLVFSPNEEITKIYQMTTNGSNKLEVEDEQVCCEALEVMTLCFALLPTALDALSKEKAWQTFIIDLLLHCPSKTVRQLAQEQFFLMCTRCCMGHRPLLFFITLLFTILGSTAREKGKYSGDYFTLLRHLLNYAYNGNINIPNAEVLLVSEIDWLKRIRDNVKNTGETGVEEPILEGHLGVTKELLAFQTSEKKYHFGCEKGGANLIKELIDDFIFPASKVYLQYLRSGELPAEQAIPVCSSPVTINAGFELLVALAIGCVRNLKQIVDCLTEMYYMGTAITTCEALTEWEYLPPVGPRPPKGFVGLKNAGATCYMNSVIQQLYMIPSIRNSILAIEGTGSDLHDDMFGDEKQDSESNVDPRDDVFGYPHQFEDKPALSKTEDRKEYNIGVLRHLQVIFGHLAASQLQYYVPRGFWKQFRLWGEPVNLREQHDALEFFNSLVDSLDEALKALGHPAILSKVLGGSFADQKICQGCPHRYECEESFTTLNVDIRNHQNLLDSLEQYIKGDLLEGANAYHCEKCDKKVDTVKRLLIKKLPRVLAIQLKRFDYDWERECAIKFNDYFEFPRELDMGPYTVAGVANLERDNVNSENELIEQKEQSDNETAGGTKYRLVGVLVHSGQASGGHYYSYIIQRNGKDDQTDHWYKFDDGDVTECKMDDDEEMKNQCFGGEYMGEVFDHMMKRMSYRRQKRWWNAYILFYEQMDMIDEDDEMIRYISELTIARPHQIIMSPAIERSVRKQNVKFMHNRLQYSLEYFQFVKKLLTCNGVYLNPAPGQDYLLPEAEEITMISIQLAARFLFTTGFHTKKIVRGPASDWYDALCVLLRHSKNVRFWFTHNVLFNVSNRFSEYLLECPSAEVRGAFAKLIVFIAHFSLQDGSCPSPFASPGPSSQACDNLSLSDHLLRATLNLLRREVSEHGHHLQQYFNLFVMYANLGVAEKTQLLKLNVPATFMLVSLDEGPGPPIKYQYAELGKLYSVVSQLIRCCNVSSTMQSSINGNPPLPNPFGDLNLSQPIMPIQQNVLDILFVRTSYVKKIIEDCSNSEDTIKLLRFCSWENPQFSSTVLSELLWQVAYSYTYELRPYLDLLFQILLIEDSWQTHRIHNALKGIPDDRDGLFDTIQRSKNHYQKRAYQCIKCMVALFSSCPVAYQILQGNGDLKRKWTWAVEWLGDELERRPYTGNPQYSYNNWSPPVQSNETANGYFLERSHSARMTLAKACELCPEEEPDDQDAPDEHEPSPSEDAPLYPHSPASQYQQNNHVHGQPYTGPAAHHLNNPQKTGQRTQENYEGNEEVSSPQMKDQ
Chain of UniProt P51784 (P51784 whole entry): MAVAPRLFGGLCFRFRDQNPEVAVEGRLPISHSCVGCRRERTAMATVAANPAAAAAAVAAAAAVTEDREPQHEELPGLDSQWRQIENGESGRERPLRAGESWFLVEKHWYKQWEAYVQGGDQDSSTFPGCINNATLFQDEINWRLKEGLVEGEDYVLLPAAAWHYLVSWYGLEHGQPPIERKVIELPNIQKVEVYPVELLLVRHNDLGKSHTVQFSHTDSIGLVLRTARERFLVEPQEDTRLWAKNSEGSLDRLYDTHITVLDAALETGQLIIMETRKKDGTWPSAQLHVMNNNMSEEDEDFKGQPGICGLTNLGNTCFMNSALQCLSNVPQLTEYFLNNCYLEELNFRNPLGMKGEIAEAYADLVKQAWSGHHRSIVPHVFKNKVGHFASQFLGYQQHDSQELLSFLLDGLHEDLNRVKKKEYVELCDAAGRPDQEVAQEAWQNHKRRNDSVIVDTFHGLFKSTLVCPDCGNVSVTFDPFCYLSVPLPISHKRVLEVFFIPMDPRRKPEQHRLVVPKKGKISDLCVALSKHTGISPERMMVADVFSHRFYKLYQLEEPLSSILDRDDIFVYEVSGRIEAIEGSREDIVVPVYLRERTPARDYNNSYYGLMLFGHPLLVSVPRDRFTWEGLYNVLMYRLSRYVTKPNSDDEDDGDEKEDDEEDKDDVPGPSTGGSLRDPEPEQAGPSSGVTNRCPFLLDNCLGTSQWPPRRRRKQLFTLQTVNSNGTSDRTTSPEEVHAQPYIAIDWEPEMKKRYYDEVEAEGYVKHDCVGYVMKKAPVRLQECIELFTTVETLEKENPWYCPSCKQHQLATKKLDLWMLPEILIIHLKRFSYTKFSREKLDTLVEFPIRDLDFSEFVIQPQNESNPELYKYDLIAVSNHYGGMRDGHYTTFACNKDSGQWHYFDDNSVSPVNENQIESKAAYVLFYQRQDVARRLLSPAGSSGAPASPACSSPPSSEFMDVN

O=C(CCl)N1CCc2ccccc2C(O)C1 (centres undefined)
inactive: [1] -0.333 | [2] -0.0272 | [3] -0.255 | [4] -0.0328 | [5] -0.418 | [6] -0.836 | [7] 0.153 | [9] -0.325
active: [8] -1.86

Reference: the supplement of paper PMC11732987, “Enantioselective OTUD7B fragment discovery through chemoproteomics screening and high-throughput optimisation” (Communications Chemistry, 2025)
